TSG101-PTAP inh – blocks PTAP/TSG101 interaction to inhibit HIV-1 budding; Q99816; Potency, µM (highest dose often 115 µM), for the others: top-dose activity change, negative = inhibition, usual class: inhibitors; Fluorescence polarization, FITC-PTAP peptide / Tsg101 binding; 340,000 tested, under 10 active; active = well fitted inhibition curve with a large enough effect in the main read-out, with a control signal flat, not every such curve was filed as active; inconclusive = small, poorly fitted or top-dose-only effect, or effect the other way, or a change in a side signal; inactive = no such curve, though single readings can be large or run the other way; note: potency is the fitted concentration of half-maximal effect; % of control where 0% means no effect
Target sequence (Q99816 whole entry, looked up): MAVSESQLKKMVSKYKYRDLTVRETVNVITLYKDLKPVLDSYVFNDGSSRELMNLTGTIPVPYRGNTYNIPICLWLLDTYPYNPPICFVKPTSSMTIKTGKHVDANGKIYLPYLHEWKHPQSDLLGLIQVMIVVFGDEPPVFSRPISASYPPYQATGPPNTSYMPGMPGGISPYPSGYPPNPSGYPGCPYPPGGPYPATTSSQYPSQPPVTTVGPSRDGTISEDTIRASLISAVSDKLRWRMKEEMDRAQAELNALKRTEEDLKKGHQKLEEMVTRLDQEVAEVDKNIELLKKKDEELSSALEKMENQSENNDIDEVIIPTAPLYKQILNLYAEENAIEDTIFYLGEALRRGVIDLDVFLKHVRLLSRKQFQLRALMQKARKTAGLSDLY
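Steps: Tsg101 binding domain dispensed (10 uM final), compounds pinned in DMSO, FITC-labeled PTAP-motif peptide added (50 nM final); after 20 min binding at room temperature, polarization measured.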
Vif-APOBEC3F blk – Vif-A3F binding inhibition. HeLa A3F-eYFP + Vif (tagged APOBEC3F with the HIV-1 protein that degrades it), YFP fluorescence increase. Potency, µM (doses to about 46.1 µM), for inactives: at the top dose activity, negative = active. actives 0.2% (n = 390,000). AID 602313; note: potency is the fitted concentration of half-maximal effect; % of control where 0% means no effect; nearly all actives have a fitted effect of over 65% in size
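HeLa cells stably expressing Vif plus C-terminally eYFP-tagged A3F were seeded, incubated overnight at 37 deg C, dosed with compound, incubated overnight again at 37 deg C. Yellow fluorescence (Ex 488/Em 500-530) reported blocked Vif-mediated A3F-eYFP degradation.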
ASM inhibitor – inhibitors of human secretory acid sphingomyelinase. placental ASM, HMU-PC fluorogenic substrate, 60 min. Potency, µM (doses to about 57.5 µM), without a hit: at the highest dose activity change, negative = inhibition, usual class: inhibitors. actives 0.006% (n = 340,000); note: potency is the fitted concentration of half-maximal effect
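Steps: dispense placental human ASM, pin compound, wait 10 min at room temperature, add HMU-PC0 substrate at 9 uM final, incubate 60 min at 37 °C, add stop solution raising pH to 10, read fluorescence.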
Akt phos inh – Akt phosphorylation inhibition. Neuro2A IGF-stimulated pAkt S473 HTRF, 20 min; hits give low values. AID 651550. actives 0.32% (n = 360,000). activity change, % for hits at 50 µM; in the data active = activity change below about -80%; inconclusive = mostly about -51% to -80%; note: % is set by controls: 0 for no effect and ±100 for the full control effect
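Neuro2A cells (4,500/well, DMEM with 0.5% FBS) were treated with compound at a single 50 µM final concentration, stimulated with 6 nM IGF for 20 min at 37 °C, and lysed. Phospho-Akt Ser473 was read by HTRF as 665/615 ratio ×10^4.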
Vif-A3G inh – Vif-A3G binding inhibition; Q9HC16; HeLa A3G-eYFP + Vif (tagged APOBEC3G with the HIV-1 protein that degrades it), YFP fluorescence, overnight; Potency, µM (highest dose often 46.1 µM), for the others: at the highest dose activity, negative = active, most hits filed as inhibitors; actives 0.076% (n = 410,000); note: potency is the fitted concentration of half-maximal effect; % is set by controls: 0 for no effect and ±100 for the full control effect; nearly all actives have a fitted effect of over 60% in size
Target sequence (Q9HC16 whole entry, looked up): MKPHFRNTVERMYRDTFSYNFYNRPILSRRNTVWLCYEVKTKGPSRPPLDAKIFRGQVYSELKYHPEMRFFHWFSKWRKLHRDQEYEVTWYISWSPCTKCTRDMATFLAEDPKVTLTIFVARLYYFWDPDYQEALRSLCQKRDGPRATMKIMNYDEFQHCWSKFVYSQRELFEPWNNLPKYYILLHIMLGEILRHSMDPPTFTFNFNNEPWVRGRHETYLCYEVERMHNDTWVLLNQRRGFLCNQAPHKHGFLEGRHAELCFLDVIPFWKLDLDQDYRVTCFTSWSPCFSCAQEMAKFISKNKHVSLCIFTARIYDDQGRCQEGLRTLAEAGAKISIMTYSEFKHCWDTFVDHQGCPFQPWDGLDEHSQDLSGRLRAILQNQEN
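Read-out is eYFP fluorescence (Ex 488/Em 500-530) from Vif-expressing HeLa A3G-eYFP cells; more signal means A3G escaped Vif-mediated degradation. Cells plated overnight, compound pinned in, incubated overnight at 37 deg C.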
ALOX12 inh – inhibitors of human 12S-lipoxygenase ALOX12; AID 1671190; P18054; purified 12hLO, xylenol orange hydroperoxide absorbance; Potency, µM (doses to about 108 µM), for inactives: top-dose activity change, negative = inhibition, most hits filed as inhibitors; actives 1.1% (n = 580,000); note: potency is the fitted concentration of half-maximal effect; % is set by controls: 0 for no effect and ±100 for the full control effect
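Purified human 12hLO (150 nM final) in 25 mM Hepes, 0.01% Triton X-100, pH 7.0 was preincubated 15 min at room temperature with compound. Then 40 uM arachidonic acid was added, 30 min. Hydroperoxide was read by Fe-XO absorbance ratio 573/405 nm.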
The depositor's hits bear a star; i = inactive; ? = inconclusive; / = no result given; ! = not active in a repeat; [ ] = remark or other dose. This is a sample that favours compounds with a hit; in the whole collection about 1.4% have one here. Unless noted, calls come from the whole dose curve; as a rule, active = well fitted curve in the direction sought with a large enough effect; inconclusive = small, poorly fitted or top-dose-only effect, or another doubt; inactive = no such curve, though single readings can be large; an effect the other way counts as inactive or inconclusive.

SMILES	TSG101-PTAP inh	Vif-APOBEC3F blk	ASM inhibitor	Akt phos inh	Vif-A3G inh	ALOX12 inh
Cc1ccc2nc(C)cc(C(=O)NC3CCS(=O)(=O)C3)c2c1 (stereo unspecified)	/	/	/	/	/	28.5%
Cc1cc(NC(=O)CN2CCN(C(=O)c3ccc(Br)cc3)CC2)no1	/	/	/	/	/	3.3%
FC(F)(F)c1ccccc1-c1cncnc1NCCN1CCOCC1	/	/	/	/	/	17.8µM*
N#Cc1c(C(F)(F)F)cc(-c2cccs2)nc1SCC(=O)Nc1cccc(C(F)(F)F)c1	/	10µM*	/	/	?	2.6%
Nc1nccnc1C(=O)NCCc1ccco1	/	/	/	/	/	36.6%
CCC(C)NC(=O)CSc1ncnc2c1cnn2-c1ccccc1 (stereo unspecified)	/	/	/	/	/	-23.4%
CCCCCn1nc(C(=O)NCCN(C)CCOC)c2ccccc2c1=O	/	/	/	/	/	1.0%
Cc1cc2c(c(=O)n1CCc1ccccc1)C(c1ccco1)C(C#N)=C(N)O2 (stereo unspecified)	1.2%	-8.3%	0.5%	i	1.6%	0.0%
CCCCCNC(=O)C(c1ccc(C#N)cc1)n1c(=O)c(-c2ccco2)nc2ccccc21 (stereo unspecified)	/	/	/	i	/	?
O=C(O)C(c1c[nH]c2ccccc12)N1CCN(c2ncc(Br)cn2)CC1 (stereo unspecified)	/	/	/	/	/	-3.6%
Cc1ccc(C2NC(=O)N(CC(=O)Nc3ccc(Br)c(C)c3)C3=C2C(=O)OC3)cc1 (stereo unspecified)	/	/	/	/	/	8.91µM*
CC(C)(C)c1ccc(O)c(N=Cc2cc3c(cc2[N+](=O)[O-])OCO3)c1	-1.0%	-24.5%	-2.6%	i	1.4%	35.5µM*
Cc1ccccc1C(C)NC(=O)CSc1nc2cc([N+](=O)[O-])ccc2o1 (stereo unspecified)	/	/	/	/	/	25.1µM*
Cc1cc(C)c2oc(-c3cccc(NC(=O)C(C)C)c3C)nc2c1	/	/	/	/	/	10.5%
C=CCN(c1ccccc1OC)S(=O)(=O)c1cccc(C(=O)NCc2cccs2)c1	-1.1%	0.6%	-1.7%	i	-3.4%	-29.9%
CC1(C)Cc2c(ccc3ccccc23)/C(=C/C#N)N1	-9.9%	-5.8%	-8.9%	i	2.9%	39.8µM*
COc1cccc(C2c3cc4c(cc3OC(N3CCOCC3)C2C)OCO4)c1O (stereo unspecified)	-3.5%	-2.6%	-1.6%	i	?	31.6µM*
COC(=O)c1cc(-c2ccc(C)c(C)c2)nc2ccccc12	/	/	/	/	/	0.3%
C=CCN1C(=O)/C(=C/c2ccc(OCC(=O)O)cc2)S/C1=N/c1nccs1	-0.5%	8.0%	8.4%	i	0.6%	-24.5%
COc1ccc(C(=O)/C(=C/c2ccco2)c2nc3ccccc3o2)cc1	/	/	/	/	/	14.1µM*
CCOC(=O)Nc1ccc(NS(=O)(=O)c2ccc(C)cc2Cl)cc1	/	/	/	/	/	31.6µM*
Brc1ccc2nc(-c3ccco3)c(Cc3ccccc3)n2c1	/	/	/	i	-15.6%	14.1µM*
O=C(/C=C/c1ccco1)c1ccccc1	/	/	/	/	/	15.8µM*
O=C1N(CCc2ccccc2)CCOC12CCN(Cc1ccc(F)cc1)CC2	/	/	/	/	/	52.8%[176 µM]
Cc1cc(OCC(=O)Nc2nnc(C3CC3)s2)ccc1Cl	/	-1.0%	/	i	2.82µM*	?
SMILES	TSG101-PTAP inh	Vif-APOBEC3F blk	ASM inhibitor	Akt phos inh	Vif-A3G inh	ALOX12 inh
COc1cccc(CC(=O)N2CCC3(CC2)NC(=O)N(c2cccc(Cl)c2)N3)c1	/	/	/	/	/	1.41µM*
COc1ccc(NC(=O)Nc2ccc(F)c(-c3nnc(-c4ccccc4)o3)c2)c(OC)c1	/	/	/	/	/	-1.8%
CCOc1cc2c(c3c1C(c1ccccc1)N(S(=O)(=O)c1ccc(C)cc1)C3)C(=O)C=CC2=O (stereo unspecified)	/	/	/	i	?	1.12µM*
CCNc1c(NC(=O)Nc2ccccc2)c(=O)oc2ccccc12	/	/	/	/	/	-13.8%
N=C1S/C(=C\c2ccc(-c3cccc(Cl)c3)o2)C(=O)N1c1nccs1	0.4%	25.1µM*	-12.5%	i	-3.9%	-24.1%
Cn1c(C(=O)Nc2ccc(C(N)=O)cc2)cc2ccccc21	/	/	/	/	/	-5.4%
CN(C)S(=O)(=O)c1cccc(NC(=S)N/N=C/c2cc(Br)ccc2O)c1	-8.4%	-11.2%	170.2%	i	-9.6%	28.2µM*
CCOC(=O)C1CCN(S(=O)(=O)c2ccc3c(c2)CCCN3C(C)=O)CC1	-2.0%	/	3.7%	i	2.7%	-20.7%
Cn1nc(C(=O)OC2CCC(C(C)(C)C)CC2)c2ccccc2c1=O (stereo unspecified)	/	/	/	/	/	13.7%
Cc1ccc(NC(=O)CCNc2cnc3cnccn23)cc1F	/	/	/	/	/	50.1µM*
O=C(Nc1nnc(-c2ccc3c(c2)CCCC3)o1)c1c(F)cccc1F	-6.9%	25.1µM*	0.2%	i	-4.7%	4.2%
O=C1CSC(=S)N1N=Cc1ccccc1O	0.2%	0.9%	6.2%	i	-1.1%	6.31µM*
Cc1ccccc1S(=O)(=O)N1C(c2ccc(Cl)c(Cl)c2)CC=C(C(=O)O)C1c1cccc(Br)c1 (stereo unspecified)	/	/	/	i	/	50.1µM*
Cc1ccc(-c2nc3ccc(C)cn3c2Cc2ccsc2)cc1	/	/	/	i	-9.7%	?
CCc1ccc2c(CN(C)CCOc3ccc(F)cc3)cc(=O)oc2c1	/	/	/	/	/	44.7µM*
COc1ccc(C(=O)Nc2nc3ccc(S(=O)(=O)N4CCCC4)cc3s2)cc1	/	3.4%	/	/	-3.7%	1.7%
CCn1nccc1C(=O)NC1=C(C#N)CCC1	-11.8%	0.2%	4.7%	i	1.7%	-16.5%
Oc1c(C=NCc2ccc(F)cc2)[nH]c2ccc(Br)c(Cl)c12	/	/	/	/	/	12.6µM*
CC(C)C[C@@H](CN1CCCC1CN1C(=S)NC[C@@H]1Cc1ccccc1)N1C[C@H](Cc2ccccc2)N(CC2CCCCCC2)C1=S (stereo partly specified)	/	/	/	i	/	35.5µM*
C[C@H](CO)N1C[C@H](C)[C@@H](CN(C)C(=O)c2cnccn2)Oc2cc(C#CCC3CCCC3)ccc2S1(=O)=O	/	-10.0%	/	i	1.7%	35.5µM*
N#CC1=C(N)SC(N)=C(C#N)C1c1ccnc2ccccc12	15.1%	?	6.6%	i	?	4.47µM*
N#Cc1ccc2sn(-c3ccccc3)c(=O)c2c1	/	?	/	i	-1.1%	0.355µM*
O=S(=O)(Nc1nc2n(n1)C(c1ccccc1)C=C(c1ccc(Cl)cc1)N2)c1ccccc1 (stereo unspecified)	/	22.4µM*	/	/	?	?
CCN(CC)C(=O)CNC(=O)c1[nH]c2ccccc2c1Cl	/	/	/	/	/	-1.4%
O=C1c2ccccc2C(=O)N1CNc1ccccc1	-6.8%	-2.6%	3.7%	-123.3%*	-2.3%	-0.1%
COCCN[C@@H]1C[C@@H]2c3[nH]c4ccccc4c3C[C@@H](C(=O)OC)N2[C@H](c2ccccc2)C1	/	/	/	/	/	124.8%[176 µM]
Cc1cc(C)c(OCC(=O)Nc2ccc(N3CCOCC3)cc2)c(Br)c1	/	/	/	/	/	28.2%
COc1ccc(Nc2nc(N3CCN(c4ccccc4OC)CC3)nc3c2cnn3C)cc1	/	/	/	/	/	15.7%
N#CC1(C(=O)OCC(=O)Nc2ccc(N3CCOCC3)cc2)CCCC1	/	/	/	/	/	-8.5%
Fc1cccc(F)c1-c1nc2c(s1)CCc1onc(-c3ccc(Br)cc3)c1-2	-1.5%	5.4%	3.3%	i	3.5%	14.1µM*

High-throughput results: PubChem BioAssay, National Center for Advancing Translational Sciences (NCATS)
